mHTT-CaM PPI inh = inhibitors of human mutant huntingtin-calmodulin interaction; P42858; AlphaScreen His-mHTT/GST-CaM binding, luminescence; inhibition, % at 15 µM; 190,000 tested, 3.6% active; AID 1671202;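 note: 0% = both proteins with DMSO and 100% = one protein alone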
Pf apPOL inh = Pf-apPOL DNA polymerase inhibition; inhibition, % at 10 µM; 210,000 tested, 0.25% active; Recombinant Pf-apPOL, molecular beacon fluorescence, 1.5 h
* = called active by the depositor; i = inactive; · = no result given. An excerpt weighted towards active compounds, which were near 3.6% of everything screened. Cut-off read from the data, not from the text of the source: active = inhibition above about 50%; inactive = the rest.

SMILES	mHTT-CaM PPI inh	Pf apPOL inh
CC(=O)c1cc(C#N)c(SCC(=O)c2ccc(Cl)cc2)nc1C	-6	4
CNC(=O)Nc1ccc(C2(C(=O)N3CCN(c4ccccc4)CC3)CCC2)cc1	11	1
C=CCSc1ncc2c(=S)[nH]c(=S)[nH]c2n1	·	41
O=C(CS(=O)(=O)Cc1ccccc1)Nc1nc(-c2ccccn2)cs1	87*	-74
COc1ccc(Nc2nc(N(C)C)nc3nccnc23)cc1	55*	-20
CNC(=O)N1CCC2(CC1)Nc1cc(F)ccc1-n1cccc12	36	4
CCn1nc(-c2ccc(OC)cc2F)cc1C(=O)NC1CC1	2	-14
CNC(=O)N1CCCC(c2cccc(C(=O)N3CCN(c4cccc(Cl)c4)CC3)c2)C1 (stereo not given)	98*	-7
CC1C(=O)N(c2ccc(F)c(Cl)c2)CCN1C(=O)c1cccc(F)c1 (stereo not given)	-4	-2
CN(CC(=O)NCc1ccco1)S(=O)(=O)c1ccc2[nH]c3c(c2c1)CCCC3	29	-3
Cn1cccc1CC(=O)N/N=C/C=C\c1ccco1	i	·
CC(=O)C1=C(O)C(=O)N(c2cccc(C(=O)O)c2)C1c1ccc([N+](=O)[O-])cc1 (stereo not given)	-3	-7
COc1ccc(C(=O)N2CCc3c(c(C(=O)NCc4ccc(Cl)cc4)nn3C)C2)cc1	80*	-1
O=C(O)c1cc(N2C(=O)C=CC2=O)ccc1Cl	·	55*
N#C/C(=C\c1c[nH]c2ccccc12)c1[nH]nc(N)c1C#N	54*	1
Cc1cc(C(=O)O[C@H]2[C@H](Cc3ccccc3)NS(=O)(=O)[C@H]3C[C@@H]4C=C[C@]23O4)ccc1[N+](=O)[O-]	17	-8
CC(CCC(=O)N=Nc1c(O)[nH]c2ccc(Cl)cc12)C1CCC2C3C(O)CC4CC(O)CCC4(C)C3CCC12C (stereo not given)	43	1
C=CCn1c(=N)n(CC(O)c2ccc(Br)cc2)c2ccccc21 (stereo not given)	6	-3
COCCNC(=O)Cn1nc(-c2ccc(Cl)cc2)c2ccccc2c1=O	1	76*
O=C1S/C(=C\c2ccc(O)cc2)C(=O)N1c1ccccc1	18	0
Cc1cc[n+](C2C(c3ccc(Br)cc3)C(C#N)=C(S)NC2(O)C2CC2)cc1 (stereo not given)	89*	-7
COc1ccc(N2C(=O)CCC(C(=O)Nc3ccc(C)c(F)c3)C2c2ccc(F)cc2)cc1 (stereo not given)	32	0
N=c1c(C(=O)NCc2ccco2)cc2c(=O)n3ccccc3nc2n1Cc1cccnc1	14	-3
COc1cccc2cc(-c3cc(=O)oc4c(CN(C)C)c(O)ccc34)c(=O)oc12	24	-4
Fc1cccc(CN2CCc3nc(N4CCN(c5ccccc5F)CC4)ncc3C2)c1	3	3
SMILES	mHTT-CaM PPI inh	Pf apPOL inh
CNC(=O)CN1c2ccccc2C(C)(C)C12C=Cc1cc([N+](=O)[O-])ccc1O2 (stereo not given)	96*	-4
O=C1OC(c2cccc([N+](=O)[O-])c2)=N/C1=C\c1cc(Br)cs1	92*	0
CCOc1cc(C2c3sc(=O)[nH]c3SC3C4CCC(C4)C23)ccc1O (stereo not given)	100*	-6
CC1=CC(=O)C(C(C)C)=CC1=NS(=O)(=O)c1ccc([N+](=O)[O-])cc1	50	-6
COc1ccccc1CNS(=O)(=O)Cc1ccccc1	-5	-2
Cc1ccc(C(=O)N2CCC(CCNS(=O)(=O)c3ccccc3C)CC2)cc1	49	-1
N#CCC(=O)c1ccc(Cl)cc1	14	1
CCc1cccc(CC)c1NC(=O)C1CC(=O)N(c2ccc(Br)cc2)C1 (stereo not given)	-4	-6
CC(C)(C)n1nc2c(c1NC(=O)c1cccc(Br)c1)CS(=O)(=O)C2	-7	-8
COCOCCn1cc(CN2CCS(=O)(=O)N(Cc3ccc(-c4cccc(CO)c4)cc3)C(C(C)C)C2=O)nn1 (stereo not given)	23	-11
Fc1ccc(NC(=S)NCc2cccs2)c(F)c1	·	-4
CC1(C)Nc2ccccc2-c2c1ssc2=S	40	·
Cc1ccc(N2CC(C(=O)NCc3ccccc3)CC2=O)cc1 (stereo not given)	-8	-6
Cc1ccc(C)c(CSc2nc(C3CCCCC3)c(C#N)c(=O)[nH]2)c1	·	73*
O=C1CCCC2=C1C(c1ccco1)C1=C(N2)c2ccccc2C1=O (stereo not given)	26	-2
OC(CN1CCN(c2ccccn2)CC1)c1ccc2c(c1)OCO2 (stereo not given)	3	-1
CC(C)(C)c1ccc(OCC(O)CN2CCN(CCO)CC2)cc1 (stereo not given)	0	0
O=[N+]([O-])c1ccc(Cl)c(S(=O)(=O)Nc2ccc3oc4c(c3c2)CCCC4)c1	68*	22
CCOc1ccc(N2COc3ccc(Cl)cc3C2)cc1	81*	-7
O=C(NC(c1ccc([N+](=O)[O-])cc1)c1cc(Cl)c2cccnc2c1O)c1cccnc1 (stereo not given)	53*	-9
CCCC(=O)Nc1ccc2c(c1)OCCO2	-2	3
O=C(c1cc(F)c(F)cc1Cl)N1CCN(c2ccc([N+](=O)[O-])c(N3CCCCC3)c2)CC1	5	-2
Cc1ccc(N2C=C(C(=O)N3CCCCC3)S(=O)(=O)c3ccccc32)cc1C	58*	0
COc1ccccc1-n1nnc(C(=O)NCCc2ccc(Cl)cc2)c1N	1	-5
CCOc1ccc(-c2csc(Nc3ccccn3)n2)cc1	13	4
SMILES	mHTT-CaM PPI inh	Pf apPOL inh
O=C(c1ccccc1Cl)N1CCN(C(C(=O)N2CCCCC2)C2CCCC2)CC1 (stereo not given)	10	-4
Cc1ccc(-c2ncccc2O)cc1	1	-7
CCC(=O)NC1CCN(c2nc3c(s2)c(C)nn3-c2ccc(F)cc2)CC1	1	-4
O=C1OC(c2ccc(Cl)cc2)=N/C1=C\C=C\c1ccco1	68*	4
CCn1c(-c2cc(NC(=O)C3CC3)n[nH]2)cc2ccc(OC)cc21	27	-4
O=C1NC(=Nc2ccc(F)cc2)S/C1=C/c1ccco1	68*	1
Cc1ccc(-c2nc(N=CN(C)C)sc2C)cc1Cl	·	0
COc1cc(NCc2ccc3c(c2)Cc2ccccc2-3)cc(OC)c1OC	59*	6
Cn1nc(C(=O)NCc2ccc(Cl)cc2)c2c1CCN(C(=O)c1c(F)cccc1F)C2	58*	-4
Cc1ccc2nc(N3C(=O)c4cccc([N+](=O)[O-])c4C3=O)sc2c1	-1	5
COc1ccc(NC(=O)c2ccc(-c3ccc(Cl)cc3)o2)c(OC)c1	9	-7
Cc1ccc(C(=O)N2CC(C)C(c3nc(-c4cccnc4)no3)C2)c(C)c1 (stereo not given)	12	0
CCOc1nccnc1NC1CCN(C(=O)c2ccco2)CC1	4	-3
COc1ccc(OC)c(NC(=O)C2CC(=O)N(CCc3c[nH]c4ccc(Cl)cc34)C2)c1 (stereo not given)	81*	1
Cc1ccc(N=C2NC(=O)C(CC(=O)Nc3ccccc3)S2)cc1 (stereo not given)	-4	-4
COc1cccc(CN2COc3ccc4c(c3C2)OC(=Cc2cc(OC)c(OC)c(OC)c2)C4=O)c1	11	8
CCOc1ccc(S(=O)(=O)N(CC(=O)NC2CC3CCC2C3)c2ccccc2)cc1 (stereo not given)	2	-12
CCCC1c2cccn2CCN1C(=O)Nc1ccc(C)c(F)c1 (stereo not given)	51*	3
Cn1ccc2c(N3CCCC3)cc3c(c21)C1CCC3C1 (stereo not given)	25	1
O=c1[nH]c2ccc(S(=O)(=O)NCc3ccco3)cc2s1	-1	2
Cc1ccc(NC(=O)c2csc(-c3ccc(C)n3C)n2)cc1	60*	-6
CC(=O)NC(=O)CC(=O)c1ccccc1	10	-1
COc1cc(NC(=O)CSc2nc3nc(C)c(Cc4ccccc4C)c(C)n3n2)cc(OC)c1	16	-8
O=[N+]([O-])c1ccc(S(=O)(=O)n2cccn2)cc1	8	13
COC(CNC(=O)c1cnn2c(C(F)(F)F)cc(-c3ccccc3)nc12)OC	0	-10
CCOc1ccccc1C1N(c2ccc(Cl)cc2)C(=O)C2CCCN21 (stereo not given)	51*	-2

Bioassay records: PubChem BioAssay, University of Kansas High Throughput Screening Laboratory
